This is an account of results in ChEMBL document CHEMBL4513146, “CO-ADD screening of Karazin Kharkiv National University (Ukraine) compounds”.

Measured potencies and affinities stand elsewhere.

One assay relates to Staphylococcus aureus. To be noted: Concentration 32 ug.mL-1;; ASSAY_TEST Inhibition of Bacterial Growth; detection method Absorption (OD600); MEDIA CAMHB; plate type 384well; NBS; CORNING #3640; time 18 hr.
The subject of another assay is Escherichia coli. To be noted: Concentration 32 ug.mL-1;; ASSAY_TEST Inhibition of Bacterial Growth; detection method Absorption (OD600); MEDIA CAMHB; plate type 384well; NBS; CORNING #3640; time 18 hr.

`COc1cccc(-n2ccn3c(SCc4cccc(Cl)c4)nnc3c2=O)c1`: the Inhibition – broadly, the change of the read-out against control, counted positive when it falls – with Staphylococcus aureus is 12.15%; in the assay with Escherichia coli, -0.34%.
As for `COc1cc(OC)c(NC(=O)Cn2nc3ccc(SC4CCCCC4)nn3c2=O)cc1Cl`, the Inhibition in the assay with Staphylococcus aureus is 7.67%; with Escherichia coli, 5.95%.
In the case of `O=C(CSc1nnc2c(=O)n(-c3ccc(Br)cc3)ccn12)c1ccc(F)cc1`, the values for the Inhibition in the assay with Staphylococcus aureus and in the assay on Escherichia coli were 0.43% and -3.19%, respectively.
With `CCCn1c(=O)c2sccc2n2c(CCC(=O)NCCC34CC5CC(CC(C5)C3)C4)nnc12`, the Inhibition in the assay with Staphylococcus aureus is reported as 0.48%; in the assay with Escherichia coli it was -2.55%.
The like results for `O=S(=O)(c1ccc2nncn2c1)N(Cc1cccc(F)c1)c1ccc(F)c(F)c1` were, in that order, 3.37% and -6.8%.
In the case of `Cc1ccc(-c2ccc3nn(Cc4ccc(Cl)cc4)c(=O)n3n2)cc1C`, the Inhibition was -1.51% in the assay with Staphylococcus aureus and -5.81% in the assay with Escherichia coli.
Take `O=C(Cn1nc2ccc(Sc3ccccc3)nn2c1=O)Nc1ccc(F)c(Cl)c1`: the Inhibition is 8.3% in the assay on Staphylococcus aureus and -2.75% with Escherichia coli.
Consider `CC(C)Cn1c(=O)c2sccc2n2c(=O)n(Cc3cccc(Br)c3)nc12`, for which the Inhibition in the assay with Staphylococcus aureus is 8.88%; in the assay with Escherichia coli, -2.43%.
The like results for `COc1cccc(Oc2nccn3c(=O)n(CC(=O)Nc4ccc(OC)c(Cl)c4)nc23)c1` were, in that order, 8.12% and -5.35%.
Take `COc1ccccc1-n1ccn2c(SCC(=O)N3CCN(c4ccccc4F)CC3)nnc2c1=O`: the Inhibition in the assay with Staphylococcus aureus is given as 13.15%; with Escherichia coli it was -2.51%.
For the compound `Cc1cccc(NC(=O)CSc2nnc3c4cc(-c5ccc(F)cc5)nn4ccn23)c1C`, the Inhibition in the assay on Staphylococcus aureus is -11.28%; in the assay on Escherichia coli, -13.99%.
Turning to `CCOC(=O)N1CCN(C(=O)CCc2nnc3c4cc(-c5ccccc5)nn4ccn23)CC1`, the Inhibition with Staphylococcus aureus is recorded as 4.14%; in the assay with Escherichia coli, -0.18%.
